Experimental findings from PubChem BioAssay are described below.

Assay [1] can be described thus: binders of probe aFSTL3 on microarray, primary screen, stem cell growth factor project, biochemical, small-molecule microarray, fluorescence 635/667 (AID 1064).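 Note: measures binding of the biotinylated anti-FSTL3 antibody to printed compounds.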 Particulars: higher = more signal.
Assay [2] can be described thus: binders from COS7 lysate, DM2A8 probe, primary screen, torsin A project, cell lysate, small-molecule microarray, fluorescence 635/667 (AID 1065). Particulars: higher = more signal, COS7 lysate expressing mutant human TOR1A.
The nature of assay [3]: binders of probe aFGF2 on microarray, primary screen, stem cell growth factor project, biochemical, small-molecule microarray, fluorescence 635/667 (AID 1067).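 Note: measures binding of biotinylated aFGF2 protein to printed compounds on slides; z-score merges feature fluorescence and signal-to-noise across triplicate slides.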 The note with it: higher = more signal.
Assay [4] in a line: binders of probe aFGF10 on microarray, primary screen, stem cell growth factor project, biochemical, small-molecule microarray, fluorescence 635/667 (AID 1071).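 Note: score merges 667 nm spot intensity and signal to noise from triplicate slides.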 The note with it: higher = more signal.
Assay [5] addresses Neurogenic locus notch homolog protein 2 (Homo sapiens) (UniProt Q04721). Description: Notch2 binders on small-molecule microarrays, primary screen, biochemical, small-molecule microarray, 635 nm fluorescence, stem cell growth factors (AID 1073). Particulars: Notch2 binding, higher = more signal.
Assay [6] has as its target Pro-neuregulin-1, membrane-bound isoform (Homo sapiens) (UniProt Q02297). The experiment in a line: NRG1 binders on small-molecule microarrays, primary screen, psychiatric disease protein project, biochemical, small-molecule microarray, fluorescence 635/667 (AID 1075).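 Note: score combines 667 nm spot fluorescence with signal to noise.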 Particulars: NRG1 binding, 635 nm fluorescence, higher = more signal.
The test system of assay [7] is Neuregulin-1 EGF-like domain. Description: binders of neuregulin-1 EGF-like domain, primary screen, biochemical, small-molecule microarray, 635 nm fluorescence (AID 1081).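 Note: binding of the protein to compounds printed on small-molecule microarray slides.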 The note with it: small-molecule microarray binding, higher = more signal.
The nature of assay [8]: FRG1 promoter luciferase signal modulators, primary screen, FRG1 inhibition for FSHD, cell-based, C2C12 myotubes, firefly/Renilla luciferase, luminescence (AID 1084). Particulars: higher = more signal, called active from +8 up or from −8 down.
Assay [9] is described as follows: binders of probe aFST on microarray, primary screen, stem cell growth factor project, biochemical, small-molecule microarray, fluorescence 635/667 (AID 1086).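 Note: score merges 667 nm fluorescence with signal-to-noise of each printed compound spot.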 The note with it: higher = more signal.
The nature of assay [10]: binders of probe aHhip on microarray, primary screen, stem cell growth factor project, biochemical, small-molecule microarray, fluorescence 635/667 (AID 1087).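 Note: score merges spot fluorescence at 667nm with spot signal to noise ratio.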 The note with it: higher = more signal.
Assay [11] relates to PRMT1 (protein arginine N-methyltransferase 1). The experiment in a line: PRMT1 binders on small-molecule microarrays, primary screen, biochemical, small-molecule microarray, 635 nm fluorescence (AID 1088).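 Note: binding of Prmt1 protein to compounds spotted on small-molecule microarray slides.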 The note with it: small-molecule microarray binding, higher = more signal.
The nature of assay [12]: yeast growth modulation, basal conditions, primary screen, YJM789 clinical isolate, OD600, 24 h (AID 1089).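 Note: growth of clinical yeast isolate S. cerevisiae YJM 789 seeded 1000 cells per well; test concentration not given here.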 Particulars: S. cerevisiae YJM789 growth, higher = more signal, called active from +8 up or from −8 down.
Assay [13] can be described thus: fission yeast growth modulation, primary screen, strain 972, OD600, 24 h, no modulator (AID 1090).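 Note: basal condition with compound alone and no growth modifier present; test concentration not given here.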 Particulars: S. pombe 972 growth, higher = more signal, called active from +8 up or from −8 down.
Assay [14] in a line: S. cerevisiae growth modulation with rapamycin, primary screen, strain BY4716, OD600, 96 h (AID 1091). Note: test concentration not given here. Particulars: higher = more signal, called active from +8 up or from −8 down.
In assay [15] the target is Torsin-1A-interacting protein 2 (Homo sapiens) (UniProt Q8NFQ8). Description: LULL1 binders on small-molecule microarray, primary screen, cell lysate, human LULL1 lysate, 635/667 nm fluorescence (AID 1092).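 Note: probe is lysate of COS7 cells overexpressing human LULL1; score merges per-feature 667 nm fluorescence with signal-to-noise.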 The note with it: hLULL1 lysate binding, 635 nm fluorescence, higher = more signal.
A short description of assay [16]: E. coli growth modulation, two-sided OD650, primary screen, E. coli filamentation project, strain DRC41, 24 h (AID 1093).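 Note: MC1000 strain lacking acrAB efflux and sulA so SOS filamentation is blocked; test concentration not given here.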 Particulars: OD650, 24 h, higher = more signal, called active from +8 up or from −8 down.
Assay [17] can be described thus: small-molecule microarray binders of probe aLefty2, primary screen, biochemical, biotinylated probe, 635/667 nm fluorescence (AID 1094).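 Note: score merges spot fluorescence near 667 nm with spot signal-to-noise ratio.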 Particulars: higher = more signal.
The test system of assay [18] is Noggin (protein binding on small-molecule microarray). Description: Noggin binders on small-molecule microarray, primary screen, biochemical, 635/667 nm fluorescence (AID 1095).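 Note: score merges 667 nm feature fluorescence with signal to noise over triplicate slides.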 Particulars: 635 nm fluorescence, higher = more signal.
The target in assay [19] is Neurogenic locus notch homolog protein 3 (Homo sapiens) (UniProt Q9UM47). The experiment in a line: NOTCH3 binders on small-molecule microarray, primary screen, biochemical, 635/667 nm fluorescence (AID 1096). The note with it: NOTCH3 binding, 635 nm fluorescence, higher = more signal.
Assay [20] is described as follows: small-molecule microarray binders of probe aEGFR, primary screen, biochemical, biotinylated probe, 635/667 nm fluorescence (AID 1097).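 Note: probe is a biotinylated anti-EGFR antibody binding compounds printed on slides; score combines fluorescence near 667 nm and signal to noise of each spot.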 Particulars: higher = more signal.

“And” between values parts separate entries of the source, which are not always exact repeats. Equal values may be shown once. The source made the active and inactive calls.

Chain of Neurogenic locus notch homolog protein 2 (Homo sapiens) (Q04721 whole entry, looked up, canonical isoform): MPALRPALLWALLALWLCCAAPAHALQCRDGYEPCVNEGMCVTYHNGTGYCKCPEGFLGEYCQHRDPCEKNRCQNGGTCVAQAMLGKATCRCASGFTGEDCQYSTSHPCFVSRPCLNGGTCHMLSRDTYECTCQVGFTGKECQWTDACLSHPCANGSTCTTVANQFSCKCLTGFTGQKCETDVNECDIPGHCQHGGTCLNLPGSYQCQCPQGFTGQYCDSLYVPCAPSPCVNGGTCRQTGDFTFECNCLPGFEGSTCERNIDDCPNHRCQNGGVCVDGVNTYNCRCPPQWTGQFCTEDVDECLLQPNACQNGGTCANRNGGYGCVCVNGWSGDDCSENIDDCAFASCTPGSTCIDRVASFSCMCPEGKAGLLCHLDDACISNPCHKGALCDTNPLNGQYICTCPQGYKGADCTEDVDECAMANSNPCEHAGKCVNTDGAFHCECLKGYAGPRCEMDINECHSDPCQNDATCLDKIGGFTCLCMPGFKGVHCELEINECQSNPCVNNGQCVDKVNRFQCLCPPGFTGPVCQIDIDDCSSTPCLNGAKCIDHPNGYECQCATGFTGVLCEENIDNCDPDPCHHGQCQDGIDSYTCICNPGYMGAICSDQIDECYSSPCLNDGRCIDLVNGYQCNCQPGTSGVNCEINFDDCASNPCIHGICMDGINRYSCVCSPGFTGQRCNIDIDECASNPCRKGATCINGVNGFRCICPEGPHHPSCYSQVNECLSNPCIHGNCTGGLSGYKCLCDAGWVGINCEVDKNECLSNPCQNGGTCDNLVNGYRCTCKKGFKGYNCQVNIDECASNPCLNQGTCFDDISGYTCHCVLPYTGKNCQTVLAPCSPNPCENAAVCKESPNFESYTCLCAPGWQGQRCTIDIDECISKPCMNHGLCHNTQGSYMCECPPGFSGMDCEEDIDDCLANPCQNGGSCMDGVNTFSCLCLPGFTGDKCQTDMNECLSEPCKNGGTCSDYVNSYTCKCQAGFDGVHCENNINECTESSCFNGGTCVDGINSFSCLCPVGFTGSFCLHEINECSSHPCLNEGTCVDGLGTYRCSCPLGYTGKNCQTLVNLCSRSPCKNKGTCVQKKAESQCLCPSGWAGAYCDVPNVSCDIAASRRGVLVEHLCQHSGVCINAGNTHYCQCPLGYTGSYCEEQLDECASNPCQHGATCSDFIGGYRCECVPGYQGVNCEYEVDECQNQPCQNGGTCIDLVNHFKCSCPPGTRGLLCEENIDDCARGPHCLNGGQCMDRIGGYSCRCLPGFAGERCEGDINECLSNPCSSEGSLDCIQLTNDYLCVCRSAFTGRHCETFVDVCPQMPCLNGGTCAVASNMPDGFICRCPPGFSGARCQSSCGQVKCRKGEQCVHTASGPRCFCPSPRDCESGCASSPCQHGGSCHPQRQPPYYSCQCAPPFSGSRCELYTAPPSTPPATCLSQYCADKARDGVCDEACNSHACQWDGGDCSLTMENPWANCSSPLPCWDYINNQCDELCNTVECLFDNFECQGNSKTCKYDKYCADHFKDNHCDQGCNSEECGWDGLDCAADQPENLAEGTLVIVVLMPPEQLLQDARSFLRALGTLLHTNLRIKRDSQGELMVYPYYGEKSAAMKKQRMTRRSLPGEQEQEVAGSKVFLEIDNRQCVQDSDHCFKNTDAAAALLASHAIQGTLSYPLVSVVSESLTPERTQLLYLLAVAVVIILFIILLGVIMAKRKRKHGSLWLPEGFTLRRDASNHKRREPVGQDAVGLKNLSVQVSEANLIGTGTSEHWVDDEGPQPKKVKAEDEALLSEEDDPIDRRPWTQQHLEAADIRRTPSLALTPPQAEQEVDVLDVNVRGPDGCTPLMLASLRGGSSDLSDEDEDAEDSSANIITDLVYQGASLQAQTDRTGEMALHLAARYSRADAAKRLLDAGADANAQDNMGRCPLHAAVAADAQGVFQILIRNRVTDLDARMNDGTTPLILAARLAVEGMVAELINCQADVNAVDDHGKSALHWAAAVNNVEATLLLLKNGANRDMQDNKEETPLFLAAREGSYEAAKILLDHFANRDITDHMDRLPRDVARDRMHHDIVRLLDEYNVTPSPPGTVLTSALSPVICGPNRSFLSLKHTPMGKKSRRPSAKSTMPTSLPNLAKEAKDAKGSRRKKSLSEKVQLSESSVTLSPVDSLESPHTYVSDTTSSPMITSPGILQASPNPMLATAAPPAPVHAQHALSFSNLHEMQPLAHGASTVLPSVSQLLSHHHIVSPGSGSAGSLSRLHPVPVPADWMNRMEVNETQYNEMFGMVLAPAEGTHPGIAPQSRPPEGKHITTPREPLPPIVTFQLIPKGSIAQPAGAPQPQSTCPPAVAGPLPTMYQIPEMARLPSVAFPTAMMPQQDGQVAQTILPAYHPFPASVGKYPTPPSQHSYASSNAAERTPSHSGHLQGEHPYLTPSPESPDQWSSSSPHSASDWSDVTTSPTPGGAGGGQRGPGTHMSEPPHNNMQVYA
Chain of Torsin-1A-interacting protein 2 (Homo sapiens) (Q8NFQ8 whole entry, looked up): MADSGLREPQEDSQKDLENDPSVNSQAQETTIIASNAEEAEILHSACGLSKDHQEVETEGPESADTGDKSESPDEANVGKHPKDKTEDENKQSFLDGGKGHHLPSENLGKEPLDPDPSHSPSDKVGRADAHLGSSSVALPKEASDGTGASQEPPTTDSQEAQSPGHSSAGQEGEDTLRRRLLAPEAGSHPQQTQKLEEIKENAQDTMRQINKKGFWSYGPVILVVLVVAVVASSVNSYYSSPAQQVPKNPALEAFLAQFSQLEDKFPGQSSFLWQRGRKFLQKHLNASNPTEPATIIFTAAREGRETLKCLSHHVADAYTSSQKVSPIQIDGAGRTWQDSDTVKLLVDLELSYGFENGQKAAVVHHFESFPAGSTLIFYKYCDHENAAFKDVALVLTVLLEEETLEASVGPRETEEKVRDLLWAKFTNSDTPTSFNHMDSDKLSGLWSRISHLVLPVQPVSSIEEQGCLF
Chain of Pro-neuregulin-1, membrane-bound isoform (Homo sapiens) (Q02297 whole entry, looked up, the tested form may be a part, canonical isoform): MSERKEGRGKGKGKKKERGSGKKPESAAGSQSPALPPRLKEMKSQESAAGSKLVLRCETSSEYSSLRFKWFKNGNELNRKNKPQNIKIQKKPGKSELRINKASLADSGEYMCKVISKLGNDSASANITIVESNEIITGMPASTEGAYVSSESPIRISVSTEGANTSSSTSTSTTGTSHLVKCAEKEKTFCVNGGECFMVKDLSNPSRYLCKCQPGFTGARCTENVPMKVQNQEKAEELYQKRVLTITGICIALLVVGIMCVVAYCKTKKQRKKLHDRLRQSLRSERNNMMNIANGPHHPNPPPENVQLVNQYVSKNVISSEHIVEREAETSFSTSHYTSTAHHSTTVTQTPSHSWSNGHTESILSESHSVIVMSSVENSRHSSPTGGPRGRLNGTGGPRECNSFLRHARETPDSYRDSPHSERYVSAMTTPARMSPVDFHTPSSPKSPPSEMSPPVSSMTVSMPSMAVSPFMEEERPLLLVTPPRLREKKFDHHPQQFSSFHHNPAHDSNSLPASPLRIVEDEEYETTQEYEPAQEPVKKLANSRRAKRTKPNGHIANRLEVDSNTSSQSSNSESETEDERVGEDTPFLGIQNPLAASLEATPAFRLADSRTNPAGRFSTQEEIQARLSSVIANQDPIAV

For `C[N+](C)(C)CCCCCCNC(=O)[C@H]1C[C@H]2C(=O)N[C@@H](CCCC[N+](C)(C)C)C(=O)N2[C@H]1c1cccc(OCCO)c1`, the composite z-score in [1] was -0.54 and 1.52; in assay [2], 0.5 and 0.444; in assay [3], -0.0546 and 0.0108; in assay [4], -0.232 and 0.0517; in [5] it was -0.004 and -0.276; in assay [6], 0.55 and -0.353. Besides, the composite z-score is 1.2 and 1.47 in assay [7]; 0.469 and 0.696 in assay [9]; -0.293 and 0.535 in [10]; 1.46 and 0.0165 in assay [11]; 2.99 and 0.566 in [15]; -0.0589 and 0.582 in assay [17]. The composite z-score in assay [18] is 1.94 and 0.904; in [19] it was 1.01 and -0.0712; in [20], -0.0703 and 0.127. The z-score is 3.98 (inactive) and 3.53 (inactive) in assay [8]; -2.56 (inactive) and 0.455 (inactive) in assay [12]; -1.18 (inactive) and -0.331 (inactive) in assay [13]; 0.162 (inactive) and 1.01 (inactive) in assay [14]; 0.598 (inactive) and -0.404 (inactive) in assay [16].

For `C[C@@H](c1ccccc1)N1C(=O)[C@H]2[C@H]3[C@H](O)[C@H](O)CC(=O)[C@@H]3CC[C@H]2C1=O`, the composite z-score was -0.289 in assay [1]; 0.118 in assay [2]; -0.0193 in assay [3]; 0.534 in assay [4]; 0.694 in assay [5]; -0.0676 in assay [6]. Besides, the composite z-score in assay [7] is 0.603; in assay [9] it was 0.435; in assay [10], -0.0672; in assay [11], 0.745; in assay [15] it was 0.775; in [17], -0.0978. The composite z-score in assay [18] came to 0.798; in assay [19], 0.82; in [20] it was 0.596. For the same molecule, the z-score in assay [8] is -1.06 (inactive); in assay [12], -2.24 (inactive); in assay [13] it was -0.971 (inactive); in assay [14], -0.727 (inactive); in assay [16], -0.46 (inactive).

For the molecule `C=CCN(CCCCC)C(=O)C1N(c2c(Cl)cccc2CO)C(=O)C2C(C(=O)O)C3C=CC21O3` (stereo not given), the composite z-score is 1.15 and 1.51 in assay [1]; -0.58 and -2.44 in assay [2]; -0.283 and -0.216 in assay [3]; -1.66 and -1.11 in [4]; -2.36 and -1.86 in assay [5]; -0.855 and -0.992 in [6]. The composite z-score in [7] is -0.506 and -0.277; in assay [9], -0.898 and -1.06; in assay [10] it was -0.169 and -0.213; in assay [11] it was 0.0842 and -0.629; in assay [15], -0.445 and -0.75; in [17], 0.156 and -0.0555. The composite z-score was -2.4 and -2.23 in assay [18]; -0.676 and -0.842 in assay [19]; -0.441 and -0.411 in assay [20]. For the same molecule, the z-score was 0.887 (inactive) and 0.699 (inactive) in assay [8]; 0.006 (inactive) and 0.769 (inactive) in [12]; -0.456 (inactive) and -0.0109 (inactive) in [13]; 0.59 (inactive) and 0.045 (inactive) in assay [14]; 0.31 (inactive) and 0.437 (inactive) in [16].

Take `CC(C)CCN1CCc2nc(-c3ccccc3)c3c(c2C1)CO[C@@H](C)C3`: the composite z-score in [1] was 1.3; in [2], 0.0532; in [3], -0.0996; in [4] it was 0.491; in assay [5] it was 0.698; in assay [6], 0.334. Moreover, the composite z-score in assay [7] was 1.17; in assay [9] it was 0.57; in assay [10], 0.208; in assay [11], 0.837; in [15], 1.8; in assay [17], -0.0641. Also, the composite z-score in [18] is 0.444; in assay [19] it was 0.922; in [20] it was -0.0578. The z-score in [8] is -0.174 (inactive); in assay [12], -0.334 (inactive); in [13] it was -0.519 (inactive); in assay [14] it was 0.622 (inactive); in assay [16], 0.825 (inactive).
